Results: PubChem BioAssay AID1159580 (chemical genetic matrix, 2015)
The whole screen tested about 5,500 compounds, of which about 2,000 (36%) were called active. Another 18% or so got no clear call; they are omitted. Rule as the data show it: active = normalized growth mostly below about 0.91 (no sharp cut-off); inconclusive = no clear call, values can overlap the other calls; inactive = mostly above about 0.92. The list shows a part of the results.

Assay: chemical genetic growth profiling, strain panel (AID 1159580);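 also: tested at 20 µM; growth read once vehicle control cultures reached saturation at 30 °C; 1 = growth at the plate median or of vehicle wells; lower values mean less growth of the strain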
Conditions: growth OD
[1] = S. cerevisiae deletion strains, locus YAL013W, strain DEP1, stronger effect = lower value
[2] = S. cerevisiae deletion strains, locus YBR229C, strain ROT2, stronger effect = lower value
[3] = S. cerevisiae deletion strains, locus YDL101C, strain DUN1, stronger effect = lower value
[4] = S. cerevisiae deletion strains, locus YDL134C, strain PPH21, stronger effect = lower value
[5] = S. cerevisiae deletion strains, locus YDR150W, strain NUM1, stronger effect = lower value
[6] = S. cerevisiae deletion strains, locus YEL061C, strain CIN8, stronger effect = lower value
[7] = S. cerevisiae deletion strains, locus YGR078C, strain PAC10, stronger effect = lower value
[8] = S. cerevisiae deletion strains, locus YHR030C, strain SLT2, stronger effect = lower value
[9] = S. cerevisiae deletion strains, locus YHR087W, strain rtc3, stronger effect = lower value
[10] = S. cerevisiae deletion strains, locus YJR043C, strain POL32, stronger effect = lower value
[11] = S. cerevisiae deletion strains, locus YJR075W, strain HOC1, stronger effect = lower value
[12] = S. cerevisiae deletion strains, locus YLR039C, strain RIC1, stronger effect = lower value
[13] = S. cerevisiae deletion strains, locus YLR058C, strain SHM2 (second series), stronger effect = lower value
[14] = S. cerevisiae deletion strains, locus YLR085C, strain ARP6, stronger effect = lower value
[15] = S. cerevisiae deletion strains, locus YLR262C, strain YPT6, stronger effect = lower value
[16] = S. cerevisiae deletion strains, locus YML094W, strain GIM5, stronger effect = lower value
[17] = S. cerevisiae deletion strains, locus YMR219W, strain ESC1, stronger effect = lower value
[18] = S. cerevisiae deletion strains, locus YMR263W, strain SAP30, stronger effect = lower value
[19] = S. cerevisiae deletion strains, locus YNL153C, strain GIM3, stronger effect = lower value
[20] = S. cerevisiae deletion strains, locus YNL298W, strain CLA4 (second series), stronger effect = lower value
[21] = S. cerevisiae deletion strains, locus YNL322C, strain KRE1, stronger effect = lower value
[22] = S. cerevisiae deletion strains, locus YNR030W, strain Alg12, stronger effect = lower value
[23] = S. cerevisiae deletion strains, locus YPL055C, strain LGE1, stronger effect = lower value
[24] = S. cerevisiae deletion strains, locus YPL241C, strain CIN2, stronger effect = lower value
[25] = S. cerevisiae deletion strains, locus YPR135W, strain CTF4, stronger effect = lower value

Measured: normalized growth

CCN(CC)c1ccc(NC(=O)c2c(F)cccc2F)c(N(CC)CC)n1
active: S. cerevisiae deletion strains, locus YMR307W, strain GAS1, stronger effect = lower value 0.574
inactive: [1] 0.986 | [2] 0.98 | [3] 0.955 | [4] 0.993 | [5] 0.99 | [6] 0.964 | [7] 0.98 | [8] 0.698 | [9] 0.952 | [10] 0.99 | [11] 0.954 | [12] 0.815 | [13] 1 | [14] 0.91 | [15] 0.863 | [16] 0.953 | [17] 0.997 | [18] 1 | [19] 0.991 | [20] 0.935 | [21] 0.987 | [22] 0.942 | [23] 0.963 | [24] 1.05 | [25] 0.8 | S. cerevisiae strains, strain wild type, stronger effect = lower value 0.988

O=C(Nc1cc2cc([N+](=O)[O-])ccc2oc1=O)c1c(F)cccc1F
inactive: [1] 1.02 | [2] 1.02 | S. cerevisiae deletion strains, locus YCL061C, strain MRC1, stronger effect = lower value 0.989 | [3] 0.98 | [4] 1.01 | [5] 0.96 | [6] 1.01 | [7] 1 | [8] 0.994 | [9] 1.09 | S. cerevisiae deletion strains, locus YJL187C, strain SWE1, stronger effect = lower value 1.03 | [10] 0.999 | [11] 1.02 | [12] 1.07 | [13] 1.04 | [14] 1.07 | [15] 1.07 | [16] 1.05 | [17] 1.03 | [18] 0.936 | S. cerevisiae deletion strains, locus YNL128W, strain TEP1, stronger effect = lower value 1.01 | [19] 1.02 | [20] 1.02 | [21] 1.01 | [22] 1.04 | S. cerevisiae deletion strains, locus YOL006C, strain TOP1, stronger effect = lower value 1 | [23] 1.03 | [24] 1.02 | [25] 1.01
